# High-throughput results (PubChem)
# An excerpt weighted towards active compounds, which were near 6.2% of everything screened.
# ATXN2 expr inh: reduces ATXN2 reporter expression in HEK-293 cells; HEK-293 ATXN2-luciferase reporter, luminescence, 24 h; actives 0.72% (n = 360,000); Potency, µM (highest dose often 57 µM), hits mostly inhibitors; further: nearly all actives have a fitted effect of over 55% in size
#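 ATXN2-luciferase reporter cells (luciferase flanked by upstream and downstream ATXN2 gene portions) were treated 24 h at 37 °C with compounds at up to 57 uM. SteadyGlo luminescence gave expression; GF-AFC fluorescence gave viability.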
# HT1080-NT tox: kills 2HG-producing HT-1080-NT fibrosarcoma cells. HT-1080-NT fibrosarcoma viability, CellTiter-Glo ATP luminescence, 48 h. Potency, µM (titrated, usually from 46.1 µM), usual class: cytotoxic. actives 1.6% (n = 360,000);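 further: NT is the 2HG producing partner of a matched IDH1 knockdown line; nearly all actives have a fitted effect of over 55% in size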
#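 Fibrosarcoma NT cells, 750 per well in 5% FBS RPMI, were exposed to compound for 48 hours. Viability: CellTiter-Glo luminescence.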
# ATXN viability: viability counter-screen for ATXN expression inhibitors | S2 cells (HEK-293 line with an ATXN2-luciferase reporter) viability, CellTiter-Fluor protease fluorescence, 24 h | Potency, µM (highest dose often 56.7 µM), actives largely listed as cytotoxic | actives 0.49% (n = 400,000); further: nearly all actives have a fitted effect of over 40% in size
# KB-V1 cytotox: KB-V1 MDR subline cytotoxicity; KB-V1 MDR cells viability, CellTiter-Glo, 72 h; Potency, µM (highest dose often 46.1 µM), hits mostly cytotoxic; actives 3.4% (n = 400,000); AID 1347076; further: nearly all actives have a fitted effect of over 60% in size
#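 Cells of the MDR subline KB-V1 are plated, dosed with compound at multiple concentrations, and incubated 72 h at 37 degrees C; CellTiter-Glo is then added and luminescence read after 10 min.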
# KB-3-1 tox: kills parental KB-3-1 adenocarcinoma cells. actives 1.4% (n = 400,000). KB-3-1 viability, CellTiter-Glo ATP luminescence, 72 h. Potency, µM (series often up to 46.1 µM), usual class: cytotoxic; further: nearly all actives have a fitted effect of over 60% in size
#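 Luminescent ATP read-out (CellTiter-Glo) measures survival of drug-naive KB-3-1 cells after 72 h compound exposure at 37 °C. Titration series was screened from lowest to highest concentration, with DMSO vehicle plates as background controls.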
# HT1080 IDH1KD tx: toxicity to HT-1080 IDH1 knockdown cells (counter line); HT-1080 IDH1 knockdown viability, ATP luminescence, 48 h; Potency, µM (highest dose often 46.1 µM), hits mostly cytotoxic; actives 2% (n = 360,000)
#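 IDH1KD HT-1080 cells, 750/well, RPMI + 5% FBS; compound pinned after 2 h settling; 48 h, 37 °C; CellTiter-Glo luminescence; % activity normalised to DMSO and no-cell wells; curves fitted, classed by r2 and efficacy.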
# A number is an active result; n = inactive; u = inconclusive; x = not tested or not shown; [ ] = another dose, or the depositor's remark. The call rests on the fitted dose curve; in most records, active means well fitted curve in the direction sought with a large enough effect; inconclusive means small, poorly fitted or top-dose-only effect, or another doubt; inactive means no such curve, though single readings can be large; an effect the other way counts as inactive or inconclusive.
SMILES,ATXN2 expr inh,HT1080-NT tox,ATXN viability,KB-V1 cytotox,KB-3-1 tox,HT1080 IDH1KD tx
Cc1ccc(Nc2ncc(C(=O)Nc3ccc(F)cc3F)c3ccccc23)cc1Cl,n,x,n,n,n,x
O=[N+]([O-])c1cc(Cl)c(O)c2ncccc12,20µM,n,u,n,7.3µM,u
O=C(NC(=S)Nc1ccc(Cc2ccncc2)cc1)c1ccccc1,n,n,n,18µM,u,n
Cc1ccc(S(=O)(=O)N2CCN(c3nc(-n4cncn4)nc4ccccc34)CC2)cc1,x,n,x,x,x,n
Cc1cc(C)nc(N2CCCC(C(=O)Nc3ccc4c(c3)OCCO4)C2)n1 (stereo not given),n,u,n,7.31µM,n,u
Cc1cccc(CNC(=O)c2cnn(-c3nccc(-c4cccs4)n3)c2C2CC2)n1,x,x,n,x,x,x
COc1cccc(/C=N/n2c(=S)n(C)c3cc(C)c(C)cc32)c1OC,n,n,n,16µM,n,n
Brc1ccc[n+](CCc2ccccc2)c1,x,x,x,n,n,x
CN(CC(=O)NC(=O)NCc1ccccc1)CC(=O)Nc1ccc(Cl)c(C(F)(F)F)c1,n,18µM,n,u,u,u
CCCCc1ccc(NC(=O)Nc2cc(C)nn2C)cc1,n,u,n,n,6.5µM,u
COc1ccc(C(=O)c2ccc3oc(-c4ccc(OC)cc4)c(-c4ccc(O)cc4)c3c2)cc1,u,n,u,u,18.4µM,n
Cc1ncsc1C(=O)N1N=C2/C(=C/c3ccc(N4CCOCC4)cc3)CCCC2C1c1ccc(N2CCOCC2)cc1 (stereo not given),n,n,n,n,n,n
CC(C)c1ccc2c(c1)CCC1C(C)(CN)CCCC21C (stereo not given),35µM,u,x,u,21µM,21µM
CC(=O)Nc1ccc2nc(-c3ccc(Br)o3)[nH]c2c1,n,n,n,n,u,n
Cc1oc(-c2ccc(Cl)cc2)nc1CS(=O)CC(=O)NCc1ccc(Cl)cc1 (stereo not given),x,x,x,n,n,x
COC(=O)c1cc(NC(=O)Cn2nc(-c3ccc(C)c(C)c3)ccc2=O)cc(C(=O)OC)c1,n,x,n,n,n,x
CC1CCC(C(=O)NC(C(=O)NCc2cccnc2)C(C)C)CC1 (stereo not given),n,n,u,21µM,n,n
Clc1ccc(-n2ncc3c(NCc4ccccn4)ncnc32)cc1,n,n,n,23µM,n,n
OCCN1CCN(Cc2ccc3c(c2)CN(Cc2ccc4ccccc4c2)CCO3)CC1,x,x,n,x,x,x
CC(=O)NC(=O)c1ccc(-c2ccc(Cl)cc2)o1,n,n,n,8.2µM,u,n
CC(C)(C)c1ccc(C(=O)CCCCl)cc1,n,x,n,x,x,x
Cc1ccsc1C(=O)N(Cc1cc2ccc(F)cc2nc1N1CCC(O)CC1)CC1CCCO1 (stereo not given),x,x,n,x,x,x
CC(=O)N1CCN(C(=O)c2ccc(Cl)c(S(=O)(=O)N3CCc4ccccc43)c2)CC1,n,n,n,n,n,n
CCn1nnnc1NCc1ccc(OCc2c(F)cccc2Cl)c(OC)c1,x,n,n,u,n,n
CCOC(=O)c1cnc2ccc(OCC)cc2c1NCc1cccnc1,n,u,n,u,u,u
SMILES,ATXN2 expr inh,HT1080-NT tox,ATXN viability,KB-V1 cytotox,KB-3-1 tox,HT1080 IDH1KD tx
CC1=C(C(=O)Nc2cc(C(=O)NCc3ccccc3)ccc2C)SCCO1,x,u,n,21µM,n,u
O=C(NCc1ccc(F)cc1)C(=O)NCC(c1cccs1)S(=O)(=O)c1cccs1 (stereo not given),n,x,u,n,n,x
Cc1ncsc1C(=O)N1N=C2/C(=C/c3ccccc3)CCCC2C1c1ccccc1 (stereo not given),n,n,u,20.6µM,u,n
CCOC(=O)c1[nH]c(C)c(/C(O)=C2\C(=O)C(=O)N(CCN3CCOCC3)C2c2cccs2)c1C (stereo not given),x,u,x,u,20µM,u
COc1ccc(-n2ncc(C(=O)NCCc3ccsc3)c2C2CCN(C(=O)OC(C)(C)C)CC2)cc1,x,x,x,n,n,x
O=S(=O)(c1cccc(C(F)(F)F)c1)N1CCCC1c1cccnc1 (stereo not given),n,n,n,u,n,n
COc1ccc(C(=O)CSc2nnc(-c3ccccn3)n2Cc2ccco2)cc1,n,n,n,18µM,n,n
c1ccc(CSc2ccc(-c3ccc4c(c3)OCO4)nn2)cc1,n,n,n,n,16.4µM,n
CC1(C)N=C(N)N=C(N)N1c1cccc(CN)c1,n,n,n,n,n,u
CC(C)c1c(C(=O)N/N=C/c2ccccc2OCc2c(F)cccc2Cl)nnn1-c1nonc1N,n,n,n,16µM,n,u
NC(c1csc(NC(=O)Nc2ccc(OC(F)(F)F)cc2)n1)C1CCCCC1 (stereo not given),u,16µM,u,u,u,u
CCCN(CC(=O)Nc1ccccc1C)C(=O)C1CCN(c2ncnc3sc(C)c(C)c23)CC1,n,n,n,20.6µM,n,n
CCN(Cc1ccncc1)Cc1ccc2c(c1)CN(C(=O)c1cccc3c(C)c(C)[nH]c13)CCO2,x,x,n,x,x,x
COc1cccc(CNC(=O)C2CCN(c3nc4ccc(Cl)cc4[nH]3)CC2)c1,x,x,x,n,n,x
O=C(Cc1ccc2c(c1)OCO2)N1CCOc2ccc(CN3CCOCC3)cc2C1,x,x,n,x,x,x
O=C(Nc1ccccc1)N(CCc1nc2ccccc2[nH]1)C1CCCC1,n,n,n,16.4µM,n,n
CCN(CC(O)CON=C1c2ccccc2-c2ccccc21)S(=O)(=O)c1ccc(C)cc1 (stereo not given),u,n,n,18µM,n,n
COc1ccc(Br)cc1/C=N/NC(=O)c1cc(OC)c(OC)c(OC)c1,n,u,n,n,n,16µM
N#CCSc1nnc2sc3ccccc3n12,n,n,n,n,n,n
O=C(c1cnc(N2CCCCC2)c2ccccc12)N1CCN(c2ccccc2F)CC1,x,x,x,n,n,x
Cc1oc(-c2ccccc2F)nc1CN1CCC(C(=O)NCCC2=CCCCC2)CC1,n,n,u,8.2µM,u,n
Cc1ccc(/C=N/NC(=O)c2nnn(-c3nonc3N)c2CNc2ccccc2)cc1,n,n,n,n,n,n
CCOC(=O)c1nn(-c2ccccc2C)c2nc(-c3ccc(C)cc3)c(C#N)c(=O)n12,n,n,n,n,n,n
Cc1cccc(NC2=Nc3ccccc3N3C2=Nc2c(c(C)nn2-c2ccccc2)C3c2ccc(O)c(O)c2)c1 (stereo not given),u,15µM,n,u,u,16µM
COc1ccc(NC(=O)c2c(C)oc3ccc(O)c(CN4CCN(C)CC4)c23)cc1Cl,n,x,u,n,n,x
CCc1cc(-c2cnnn2Cc2ccccc2)ccc1-c1cn(CC(C)C)nn1,u,u,u,10µM,u,u
COc1cc(CN2CCC(C(=O)NC(c3ccc(F)cc3)c3ccc4ccccc4n3)CC2)cc(OC)c1 (stereo not given),n,2.3µM,u,u,5.2µM,3.3µM
CN1Cc2c(N3CCOCC3)nc3sc(C(=O)c4ccc(Br)cc4)c(N)c3c2CC1(C)C,u,23µM,x,u,u,13µM
